Source: PubChem BioAssay (NCATS)
Inconclusive results are not listed. Activity calls are given as the source filed them. Unless noted, the call rests on the fitted dose curve.

Assays:
[1] = qHTS for Inhibitors of the Functional Ribonucleoprotein Complex (vRNP) of Lassa (LASV) Arenavirus: LASV Primary Screen - GLuc reporter signal (AID 1347082; calls by dose curve; tested in HEK293 reporter line; further: nearly all actives have a fitted effect of over 60% in size)
[2] = qHTS for Inhibitors of the Functional Ribonucleoprotein Complex (vRNP) of Lassa (LASV) Arenavirus: Viability assay - alamar blue signal for LASV Primary Screen (AID 1347083; calls by dose curve; tested in HEK293 reporter line; further: nearly all actives have a fitted effect of over 80% in size)
[3] = qHTS for Inhibitors of the Functional Ribonucleoprotein Complex (vRNP) of Lymphocytic Choriomeningitis Arenaviruses (LCMV): Viability assay - alamar blue signal for LCMV Primary Screen (AID 1347085; calls by dose curve; tested in HEK293 reporter line; further: nearly all actives have a fitted effect of over 80% in size)
[4] = target: Nucleoprotein (Lymphocytic choriomeningitis virus (strain Armstrong)) (UniProt P09992); test: qHTS for Inhibitors of the Functional Ribonucleoprotein Complex (vRNP) of Lymphocytic Choriomeningitis Arenaviruses (LCMV): LCMV Primary Screen - GLuc reporter signal (AID 1347086); further: nearly all actives have a fitted effect of over 70% in size
Chain of Nucleoprotein (Lymphocytic choriomeningitis virus (strain Armstrong)) (P09992 whole entry, looked up): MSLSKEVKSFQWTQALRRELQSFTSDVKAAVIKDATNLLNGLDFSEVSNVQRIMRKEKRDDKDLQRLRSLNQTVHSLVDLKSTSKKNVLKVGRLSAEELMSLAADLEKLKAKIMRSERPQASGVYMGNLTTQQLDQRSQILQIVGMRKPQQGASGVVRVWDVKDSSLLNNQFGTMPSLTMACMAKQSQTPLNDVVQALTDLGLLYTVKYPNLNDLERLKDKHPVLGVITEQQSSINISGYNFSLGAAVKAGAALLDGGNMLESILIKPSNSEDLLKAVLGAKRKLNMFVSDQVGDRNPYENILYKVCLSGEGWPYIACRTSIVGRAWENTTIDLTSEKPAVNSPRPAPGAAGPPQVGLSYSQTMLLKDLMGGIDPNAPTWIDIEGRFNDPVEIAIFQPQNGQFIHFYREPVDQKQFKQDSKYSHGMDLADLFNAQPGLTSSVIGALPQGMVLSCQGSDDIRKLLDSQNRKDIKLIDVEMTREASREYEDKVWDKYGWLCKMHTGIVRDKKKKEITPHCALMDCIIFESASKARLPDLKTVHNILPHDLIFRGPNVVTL

[5] = Cytotoxicity counterscreen for inhibitors of SARS-CoV-2 cell entry (AID 1645845); further: nearly all actives have a fitted effect of over 50% in size
Summary of the method: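 Counterscreen run in the same HEK293-ACE2 line as the pseudotyped-particle entry assay, without particles. Viability after 48 h at 37 C was read as ATP luminescence, scaled between cell-containing and cell-free wells.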

[6] = Primary qHTS to identify inhibitors of SARS-CoV-2 cell entry (AID 1645846); settings: activity change, negative = inhibition: at 57.1 µM (top of the series) unless noted; further: nearly all actives have a fitted effect of over 45% in size
Summary of the method: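 HEK293-ACE2 (Expi293F, stable hACE2), 1500 cells/well, o/n 37C; cpd 23 nL pin, 1 h; MLV-PP w/ SARS-CoV-2-S (Wuhan-Hu-1, Δ19 C-term); 48 h 37C; Bright-Glo luminescence; normalized vs S-PP and bald PP.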

[7] = Validation screen for inhibitors of Lassa infection (AID 463096)
[8] = Inducers of the Endoplasmic Reticulum Stress Response (ERSR) in human glioma: Validation (AID 504836; active means well fitted curve in the direction sought with a large enough effect; an effect the other way counts as inactive or inconclusive)
Summary of the method: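 Stably transfected U87-MG glioma cells carrying a GRP78-based luciferase sensor; 16 h compound incubation. Luminescence end-point read 10 min after Bright-Glo addition at room temperature.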

[9] = VSVG counterscreen qHTS to identify inhibitors of SARS-CoV-2 cell entry (AID 1645847); further: nearly all actives have a fitted effect of over 65% in size; further: potency means the concentration at half of the fitted maximal effect
Summary of the method: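 Expi293F/hACE2 cells, overnight plating; cpd 1 h, 37C/5% CO2; + VSV-G PP (MLV pseudotyping), 48 h; supernatant removed, Bright-Glo luciferase read. Norm: VSV-G PP and bald PP wells.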

[10] = target: Cytochrome P450 3A4 (Homo sapiens) (UniProt P08684); test: qHTS Assay for Activators of Cytochrome P450 3A4 (AID 885; active means well fitted curve in the direction sought with a large enough effect; an effect the other way counts as inactive or inconclusive; further: nearly all actives have a fitted effect of over 65% in size)
Chain of Cytochrome P450 3A4 (Homo sapiens) (P08684 whole entry, looked up): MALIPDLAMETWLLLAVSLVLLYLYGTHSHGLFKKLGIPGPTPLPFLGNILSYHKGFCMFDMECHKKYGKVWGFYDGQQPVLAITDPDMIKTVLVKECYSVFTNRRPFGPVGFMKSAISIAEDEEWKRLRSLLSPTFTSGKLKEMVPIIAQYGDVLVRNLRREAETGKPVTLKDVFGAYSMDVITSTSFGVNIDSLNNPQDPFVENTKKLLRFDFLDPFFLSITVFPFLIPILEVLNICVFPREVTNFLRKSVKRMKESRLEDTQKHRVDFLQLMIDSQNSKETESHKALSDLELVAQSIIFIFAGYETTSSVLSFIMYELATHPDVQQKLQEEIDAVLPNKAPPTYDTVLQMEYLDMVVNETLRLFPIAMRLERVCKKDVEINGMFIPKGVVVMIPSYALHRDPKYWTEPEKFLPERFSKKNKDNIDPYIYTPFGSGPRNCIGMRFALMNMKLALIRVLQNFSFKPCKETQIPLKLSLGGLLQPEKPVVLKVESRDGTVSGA
Summary of the method: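 CYP3A4 activity: Luciferin-PPXE O-dealkylation, 25uM substrate, 200mM KPO4, RT throughout. Read-out is luciferase luminescence; higher values reflect activation.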

[11] = target: Cytochrome P450 2C19 (Homo sapiens) (UniProt P33261); test: qHTS Assay for Inhibitors and Substrates of Cytochrome P450 2C19 (AID 899; active means well fitted curve in the direction sought with a large enough effect; an effect the other way counts as inactive or inconclusive; further: potency means the concentration at half of the fitted maximal effect; nearly all actives have a fitted effect of over 60% in size)
Chain of Cytochrome P450 2C19 (Homo sapiens) (P33261 whole entry, looked up): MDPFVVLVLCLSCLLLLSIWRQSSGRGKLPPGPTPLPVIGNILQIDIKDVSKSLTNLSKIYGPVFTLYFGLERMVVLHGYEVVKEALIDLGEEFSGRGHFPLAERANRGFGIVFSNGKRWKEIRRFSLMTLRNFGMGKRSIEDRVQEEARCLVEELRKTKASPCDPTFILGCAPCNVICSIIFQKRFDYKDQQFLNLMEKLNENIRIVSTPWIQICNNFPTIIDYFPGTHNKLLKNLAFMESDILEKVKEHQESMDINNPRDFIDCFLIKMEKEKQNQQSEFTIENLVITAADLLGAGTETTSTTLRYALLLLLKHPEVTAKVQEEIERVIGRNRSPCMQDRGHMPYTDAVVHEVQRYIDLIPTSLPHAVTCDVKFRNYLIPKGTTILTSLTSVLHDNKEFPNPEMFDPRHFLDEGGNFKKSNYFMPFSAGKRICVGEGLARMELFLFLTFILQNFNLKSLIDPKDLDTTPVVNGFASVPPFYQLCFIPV
Summary of the method: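 5 nM human CYP2C19 with 10uM Luciferin-H EGE (at KM) in 50mM KPO4, compound preincubated 10 min at 37C, then NADPH regeneration for 60 min at 37C. Luciferin read by luminescence after detection reagent; normalized to 57uM ketoconazole as full inhibition.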

[12] = target: Alpha-galactosidase (Coffea arabica) (UniProt Q42656); test: Counterscreen for Glucocerebrosidase Inhibitors: qHTS Assay for Coffee Bean alpha-Galactosidase at pH 4.5 (AID 957; active means well fitted curve in the direction sought with a large enough effect; an effect the other way counts as inactive or inconclusive)
Chain of Alpha-galactosidase (Coffea arabica) (Q42656 whole entry, looked up): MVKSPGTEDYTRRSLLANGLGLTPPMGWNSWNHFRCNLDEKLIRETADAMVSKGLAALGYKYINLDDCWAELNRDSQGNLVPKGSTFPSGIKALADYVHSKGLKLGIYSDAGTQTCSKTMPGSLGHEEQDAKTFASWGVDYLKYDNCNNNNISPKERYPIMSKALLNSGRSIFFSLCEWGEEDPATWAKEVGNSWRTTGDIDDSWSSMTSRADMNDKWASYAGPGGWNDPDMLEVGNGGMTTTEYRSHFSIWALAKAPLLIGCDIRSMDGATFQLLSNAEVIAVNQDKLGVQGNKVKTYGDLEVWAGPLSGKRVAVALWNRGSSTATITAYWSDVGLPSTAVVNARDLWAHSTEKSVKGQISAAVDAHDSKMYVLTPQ
Summary of the method: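 Fluorogenic qHTS at pH 4.5 (citrate buffer with Tween-20): 2 nM enzyme, 80 uM 4-MU-alpha-galactoside substrate, compound titrated 0.7 nM to 77 uM, 20 min room temperature. Glycine/NaOH stop; 4-MU read Ex 365/Em 440; Hill-equation AC50 against no-enzyme and enzyme controls.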

[13] = target: Alpha-galactosidase (Coffea arabica) (UniProt Q42656); test: Counterscreen for Glucocerebrosidase Inhibitors: qHTS Assay for Coffee Bean alpha-Galactosidase at pH 5.9 (AID 998; active means well fitted curve in the direction sought with a large enough effect; an effect the other way counts as inactive or inconclusive)
Summary of the method: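 Enzyme 2 nM + cpd (0.7 nM–77 uM titration) + 4-MU-alpha-Gal 80 uM, pH 5.9 citrate/Tween-20, RT 20 min, NaOH/glycine stop pH 10, fluor 365/440. Normalized to no-enzyme and full-activity controls; Hill-fit AC50.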

[14] = qHTS profiling of the MIPE4 collection as inhibitors of Plasmodium falciparum (3D7) proliferation (AID 743344; call rule not given here); settings: P. falciparum 3D7 in erythrocytes, SYBR Green DNA fluorescence, 72 h; at 28.5 µM (top of the series) unless noted
Summary of the method: (§1)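 Parasite DNA was quantified by SYBR Green I fluorescence (ex 485, em 535 nm) after overnight lysis in saponin/Triton buffer at room temperature. Cultures at 0.3% parasitemia and 2.5% hematocrit were first exposed to compound for 72 h at 37 C; signals were normalised to artemisinin (0.29 uM) and vehicle wells.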

[15] = qHTS profiling of the MIPE4 collection as inhibitors of Plasmodium falciparum (DD2) proliferation (Rep 2) (AID 743346; call rule not given here); settings: P. falciparum Dd2 in erythrocytes, SYBR Green DNA, 72 h; at 28.5 µM (top of the series) unless noted
Summary of the method: as §1

[16] = qHTS profiling of the MIPE4 collection as inhibitors of Plasmodium falciparum (HB3) proliferation (AID 743347; call rule not given here); settings: P. falciparum HB3 in erythrocytes, SYBR Green DNA, 72 h; at 28.5 µM (top of the series) unless noted
Summary of the method: as §1

C[C@H]1COC2=C1C(=O)C(=O)c1c2ccc2c1CCCC2(C)C
-2.76%: activity change, negative = inhibition [6]
inactive: Potency [1] | Potency [2] | Potency [3] | Potency [4] | Potency [5]

CCC(C)N(C)C(=O)c1cc2ccccc2c(-c2ccccc2Cl)n1 (stereo not given)
4.18%: activity change, negative = inhibition [6]
inactive: Potency [7] | outcome [8] | Potency [1] | Potency [2] | Potency [3] | Potency [4] | Potency [5]

CC(=O)NC(CS)C(=O)O (stereo not given)
-1.31%: activity change, negative = inhibition [6]
inactive: Potency [1] | Potency [2] | Potency [3] | Potency [4] | Potency [5]

O=C(NCCCCN1CCOCC1)c1cc2ccccc2o1
inactive: Potency [1] | Potency [2] | Potency [3] | Potency [4] | Potency [5] | Potency [6] | Potency [9]

O=C1NC(=O)/C(=C/c2ccc(-c3ccc(F)cc3O)o2)S1
inactive: outcome [8] | Potency [1] | Potency [2] | Potency [3] | Potency [4] | Potency [5] | Potency [6]

O=c1c(O)c(-c2cc(O)c(O)c(O)c2)oc2cc(O)cc(O)c12
inactive: Potency [10] | outcome [12] | outcome [13] | outcome [8] | Potency [1] | Potency [2] | Potency [3] | Potency [4] | Potency [5] | Potency [6]
active: Potency [11] 10 µM

CCN1CCN(c2ccc(Nc3cc(N(C)C(=O)Nc4c(Cl)c(OC)cc(OC)c4Cl)ncn3)cc2)CC1
inactive: Potency [1] | Potency [2] | Potency [3] | Potency [4] | Potency [5] | Potency [6]

NC(=O)c1ccc2[nH]ccc2c1
-19.6%: activity change, negative = inhibition [6]
inactive: outcome [8] | Potency [1] | Potency [2] | Potency [3] | Potency [4] | Potency [5]

CN1C(=O)C[C@H](C(=O)N[C@@H](Cc2cnc[nH]2)C(=O)N2CCC[C@@H]2C(N)=O)NC1=O
active: Potency [9] 0.961 µM
86%: parasite growth, % of DMSO control [14]
inactive: Potency [1] | Potency [2] | Potency [3] | Potency [4] | Potency [5] | Potency [6]
48.7%: growth, % of control [16]
70.2%: parasite growth, % of control (lower = inhibition) [15]

OCc1ccc(-c2ccc(-c3ccc(CO)s3)o2)s1
inactive: Potency [1] | Potency [2] | Potency [3] | Potency [4] | Potency [5] | Potency [6]

CCCCCNC(=O)N1CCC(CN(Cc2ccc(Cl)cc2)Cc2ccc([N+](=O)[O-])s2)C1 (stereo not given)
inactive: Potency [1] | Potency [2] | Potency [3] | Potency [4] | Potency [5]
-21.9%: activity change, negative = inhibition [6]
